Compounds with a hit are over-represented: about 10% of the library has one in this group of screens.
Six1-Eya2 blk: inhibitors of human Six1/Eya2 interaction | AlphaScreen GST-Six1/His-Eya2 binding, biochemical; hits give low values | activity change, % (no concentration beside the values) | hit rate 0.56% among 360,000; in the data active = activity change below about -65%; inconclusive = mostly about -30% to -63%; also: % is scaled to controls: 0 for no effect and ±100 for the full control effect
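GST-Six1 + His-Eya2 (5X stock: 250/500 nM); Tris pH 8.0, 300 mM NaCl, 0.05% BSA, 0.02% Tween 20; GSH donor/Ni acceptor beads; 1 h 37 °C dark; AlphaScreen readout.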
BAZ2B inh: inhibitors of human BAZ2B bromodomain | Q9UIF8 | Potency, µM (series often up to 114 µM), for inactives: top-dose activity change, negative = inhibition, usual class: inhibitors | hit rate 4.4% among 360,000 | AlphaScreen BAZ2B-H3K14Ac peptide displacement; also: potency is read from the fitted curve at half-maximal effect; % is scaled to controls: 0 for no effect and ±100 for the full control effect; nearly all actives have a fitted effect of over 60% in size
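BAZ2B 50 nM plus b-H3(5-23)K14Ac 50 nM, PBS pH 7.4/0.01% Tween-20, 30 min RT; compound added (max 110 uM), 30 min RT; streptavidin donor/Ni-chelate acceptor beads 10 ug/mL final, 20 min dark; AlphaScreen read.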
HP1b chromo inh: blocks HP1-beta chromodomain binding to methylated histone tails; P83916; AlphaScreen HP1-beta / biotin-H3K9me3 peptide binding; Potency, µM (titrated, usually from 114 µM), for the others: at the top dose activity change, negative = inhibition, most hits filed as inhibitors; hit rate 0.56% among 390,000; also: potency is read from the fitted curve at half-maximal effect; nearly all actives have a fitted effect of over 70% in size
Target sequence (P83916 whole entry, looked up): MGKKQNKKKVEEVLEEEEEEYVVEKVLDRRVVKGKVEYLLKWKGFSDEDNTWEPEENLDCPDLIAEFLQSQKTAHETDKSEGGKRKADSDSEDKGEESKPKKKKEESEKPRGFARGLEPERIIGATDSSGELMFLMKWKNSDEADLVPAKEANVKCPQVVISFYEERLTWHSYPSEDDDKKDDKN
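Compound inhibition of the preformed complex between 50 nM HP1-beta and 50 nM biotinylated H3K9me3 peptide was read by AlphaScreen. Buffer was PBS pH 7.4 with 0.01% Tween-20. Incubations ran 30 min at room temperature, with 10 ug/mL donor/acceptor beads.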
JMJD2A Tudor: JMJD2A Tudor domain (human) inhibition; AlphaScreen JMJD2A-Tudor / H3K4me3 peptide binding; AID 504339; O75164; Potency, µM (highest dose often 114 µM), for the others: at the top dose activity change, negative = inhibition, most hits filed as inhibitors; hit rate 4.4% among 390,000; also: potency is read from the fitted curve at half-maximal effect; % is scaled to controls: 0 for no effect and ±100 for the full control effect; nearly all actives have a fitted effect of over 50% in size
CtBP-E1A inh: blocks the CtBP interaction with E1A. AlphaScreen GST-E1A/His-CtBP binding, 1536-well; hits give low values. activity change, % (no concentration beside the values). hit rate 0.49% among 340,000. AID 651724; in the data active = activity change below about -65%; inconclusive = mostly about -30% to -63%; also: % is scaled to controls: 0 for no effect and ±100 for the full control effect
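AlphaScreen with 125 nM GST-E1A and 125 nM His-CtBP (5X stocks) in Tris pH 8.0, 300 mM NaCl, BSA, Tween 20, TCEP. Compounds preincubated 2 h at 37 deg C, then glutathione donor/nickel acceptor beads added for 1 h at 37 deg C in dark.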
G9a block: blocks human histone lysine methyltransferase G9a; G9a H3K9 monomethylation, AlphaScreen, 2 h; Potency, µM (top dose mostly 102 µM), without a hit: top-dose activity, negative = inhibition, usual class: inhibitors; hit rate 8.8% among 350,000; also: potency is read from the fitted curve at half-maximal effect; % is scaled to controls: 0 for no effect and ±100 for the full control effect; nearly all actives have a fitted effect of over 75% in size
Target sequence (Q96KQ7 913-1193 limits assumed): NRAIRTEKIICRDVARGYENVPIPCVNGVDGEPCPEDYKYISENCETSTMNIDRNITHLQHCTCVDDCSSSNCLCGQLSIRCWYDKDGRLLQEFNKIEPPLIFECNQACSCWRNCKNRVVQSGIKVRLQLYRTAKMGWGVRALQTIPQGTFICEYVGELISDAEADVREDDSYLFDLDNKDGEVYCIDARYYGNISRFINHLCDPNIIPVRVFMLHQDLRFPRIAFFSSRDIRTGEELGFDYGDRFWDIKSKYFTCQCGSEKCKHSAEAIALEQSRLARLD
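Using a bead-based AlphaScreen, monomethylated H3K9 product from 2 h room-temperature reactions (G9a 20 nM, peptide 500 nM, SAM 20 uM) was detected with 0.5 ug/mL rabbit anti-H3K9me1 antibody.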
Active calls of the source: *; u = inconclusive; x = not tested or not shown; [ ] = dose if it differs, or a comment. Unless noted, calls follow the shape of the dose curve; as a rule, active = well fitted inhibition curve with a large enough effect; inconclusive = small, poorly fitted or top-dose-only effect; inactive = no such curve, though single readings can be large or run the other way.

SMILES	Six1-Eya2 blk	BAZ2B inh	HP1b chromo inh	JMJD2A Tudor	CtBP-E1A inh	G9a block
CN1C(=O)/C(=C2\SC(N3CCCCCC3)=NC2=O)c2ccccc21	-1	u	u	40µM*	-18	40µM*
Cc1cc(C)c2c(CC(=O)O)c(C)[nH]c2c1	-3	-38%	0%	-20%	-10	x
Cc1ccc2[nH]c3c(c2c1)CN(C(=O)CN1CCN(C(=O)c2ccco2)CC1)CC3	x	-19%	x	x	x	u
CCCNC(=O)Cn1c(SCc2ccccc2C)nc2ccncc21	x	x	19%[57 µM]	-13%[57.1 µM]	x	x
Cc1noc(C)c1CSCC(=O)Nc1cc(Cl)ccc1N1CCCCC1	10	-4%	58%	8%	-4	7%
Cc1ccc(N2CC(C(=O)Nc3ccccc3C(=O)NC3CCCCC3)CC2=O)cc1C (stereo not drawn)	-8	x	-11%	20µM*	-7	x
S=C(NCCCN(Cc1ccc(Cl)c(Cl)c1)c1ccc(Br)cn1)NCCc1cnc[nH]1	x	x	x	40µM*	x	x
O=[N+]([O-])c1cc(S(=O)(=O)Nc2ccccc2)ccc1N1CCN(c2ccccc2)CC1	u	40µM*	u	10µM*	u	32µM*
CC(C)[C@@H](C(=O)N[C@@H](C(=O)O)c1ccccc1)N1C(=O)N2CCc3c([nH]c4ccccc34)[C@@]2(C)C1=O	-3	-31%	40%	-23%	-1	16%[12.7 µM]
C=C1c2ccccc2S(=O)(=O)N(Cc2ccccc2)C1COCc1ccccc1 (stereo not drawn)	8	-4%	64%	18%	10	11%[59 µM]
CC(Sc1nncn1C)C(=O)Nc1ccc2ccccc2c1 (stereo not drawn)	0	7%	18%	-16%	-8	8.9µM*
CCCCOc1ccc2c(c1)C(=O)c1cc(O)ccc1-2	-25	35µM*	45µM*	28µM*	7	32µM*
O=C1/C(=C\c2cccc(O)c2)SC(=S)N1Cc1ccccc1	1	40µM*	-26%	45µM*	x	-11%[0.501 µM]
COc1ccc(-c2nc3n(n2)C(c2ccc(O)cc2)C(C(=O)Nc2cccnc2)=C(C)N3)cc1OC (stereo not drawn)	x	-4%	20%	-12%	x	-5%[59 µM]
CCCc1cc(C(=O)Nc2sc3c(c2C(=O)OCC)CCCC3)no1	-3	0%	17%	1%	0	-5%[59 µM]
O=C(NCCc1ccc(Cl)cc1)c1cc(-c2ccccn2)nc2ccccc12	0	-21%	-1%	22µM*	1	18%[59 µM]
Cc1ccc(S(=O)(=O)N2CC(=NO)C2)cc1	2	-4%	36%	-6%	9	45µM*
O=C(N/N=C/c1ccco1)C1CC1c1ccccc1 (stereo not drawn)	-9	50µM*	u	u	-5	-20%
Cc1ccc(-c2nc(NCCCN(C)C)c3ccccc3n2)cc1	-20	x	x	x	-2	x
CC1(C2CC2)NC(=O)N(CC(=O)Nc2ccccc2C#N)C1=O (stereo not drawn)	1	-3%	30%	-4%	1	u
Cc1ccc(C)c(N(CC(=O)Nc2cc(Cl)ccc2Oc2ccccc2)S(C)(=O)=O)c1	-10	-31%	6%	-6%	2	47%[59 µM]
Cc1cc(OC(C)C(=O)Nc2ccccc2C(=O)N2CCCC2)ccc1Cl (stereo not drawn)	-1	-4%	41%	2%	9	49%
Cc1ccc(NC(=O)N2CCC(=O)N2)cc1	1	-37%	1%	32µM*	-1	u
Cc1cccc(NC(=O)CCNC(=O)c2ccccc2)c1	-1	10%	20%	-5%	8	11%
Cn1cnnc1SCC(=O)c1ccco1	19	-3%	57%	-5%	0	45µM*
SMILES	Six1-Eya2 blk	BAZ2B inh	HP1b chromo inh	JMJD2A Tudor	CtBP-E1A inh	G9a block
C#CCOCCOCCOCCNc1nc(N2CCN(C(=O)[C@H]([C@@H](C)CC)n3cc([C@@H](N)CO)nn3)CC2)nc(N2CCN(C(=O)[C@H]([C@@H](C)CC)n3cc([C@@H](N)Cc4ccc(O)cc4)nn3)CC2)n1	-14	28µM*	2%	50µM*	-11	-4%[12.7 µM]
COc1ccc(CNc2ncnc3ccc(-c4c(C)noc4C)cc23)cc1	x	x	x	-31%	x	x
N#Cc1cccc(S(=O)(=O)N2CCN(S(=O)(=O)c3ccc4c(c3)OCCO4)CC2)c1	x	x	9%[57 µM]	-8%	x	x
CCN1CCN(c2ccc(S(=O)(=O)N3CCOCC3)cc2NC(=O)c2ccc(C)c(C)c2)CC1	4	4%	20%	-10%	13	6%[2.33 µM]
CN(C)c1ccc(P(=O)(COc2ccc([N+](=O)[O-])cc2)c2ccc(N(C)C)cc2)cc1	-22	25µM*	u	22µM*	-22	x
O=C1OC(c2ccccc2)=C/C1=C\N1CCOCC1	-6	-35%	-1%	u	3	8.9µM*
C[N+](C)(C)CCOP(=O)([O-])OP(=O)(O)OCC1OC(n2ccc(N)nc2=O)C(O)C1O (stereo not drawn)	x	x	x	x	x	-45%[2.33 µM]
Cc1nc(SCC(=O)NC2(C#N)CCCC2)n(CC(C)C)c1C	-4	-2%	19%	-14%	-1	40µM*
Nc1ccc(N2CCCCCC2)cc1	x	32µM*	x	x	x	3.5µM*
COC(=O)c1c(NC(=O)c2cccc(N3C(=O)CCC3=O)c2)sc2c1CCN(C(C)=O)C2	-12	-27%	1%	-34%	-14	79µM*
O=C1NN(c2ccc(F)cc2)C(=O)/C1=C/c1cccs1	-5	-36%	-17%	-32%	-5	45µM*
COc1cc(C2C(C(=O)c3cccs3)=C(O)C(=O)N2c2cc(C)on2)ccc1O (stereo not drawn)	0	u	18%	u	-7	50µM*
COc1ccc2c(c1)c(=O)oc1cc(OCC(=O)NC3CCCCC3)ccc12	-3	79µM*	u	40µM*	-11	11µM*
Cc1ccc2c(c1)c(C)c(C)n2CC(O)Cn1nnc2ccccc21 (stereo not drawn)	-17	u	u	u	-22	u
N#CC1=C(N)N2C(=C(C#N)C1c1ccc(Br)cc1)Nc1ccccc12 (stereo not drawn)	6	4%	1%	-29%	10	10µM*
Cc1ccccc1Nc1c(-c2ccncc2)nc2ccc(Cl)cn12	8	-22%	53%	-4%	4	-3%
